NPSR antag: antagonists of human neuropeptide S receptor cAMP signaling; Q6W5P4; CHO-NPSR cells, cAMP TR-FRET, antagonist mode; Potency, µM (highest dose often 38.3 µM), without a hit: top-dose activity change, negative = inhibition, actives largely listed as inhibitors; 220,000 compounds, 1% hits; AID 1461; further: potency means the concentration at half of the fitted maximal effect; nearly all actives have a fitted effect of over 50% in size
Target sequence (Q6W5P4 whole entry, looked up): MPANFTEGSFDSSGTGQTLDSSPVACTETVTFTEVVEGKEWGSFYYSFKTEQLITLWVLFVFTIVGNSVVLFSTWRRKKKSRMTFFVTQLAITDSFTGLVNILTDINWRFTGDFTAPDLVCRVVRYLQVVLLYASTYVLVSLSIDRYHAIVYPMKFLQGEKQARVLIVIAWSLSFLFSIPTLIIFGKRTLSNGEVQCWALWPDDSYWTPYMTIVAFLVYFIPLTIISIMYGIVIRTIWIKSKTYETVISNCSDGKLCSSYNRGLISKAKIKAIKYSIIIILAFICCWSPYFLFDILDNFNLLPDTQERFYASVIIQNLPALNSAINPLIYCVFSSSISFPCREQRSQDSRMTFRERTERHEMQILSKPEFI
ALDH1A1 block: inhibitors of human aldehyde dehydrogenase 1A1 | P00352 | Purified ALDH1A1, NADH fluorescence, propionaldehyde substrate | Potency, µM (titrated, usually from 75.3 µM), for the others: top-dose activity, negative = inhibition, usual class: inhibitors | 220,000 compounds, 7.3% hits | AID 1030; active means well fitted inhibition curve with a large enough effect, not every such curve was filed as active; inconclusive means small, poorly fitted or top-dose-only effect, or another doubt; inactive means no such curve, though single readings can be large or run the other way;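 further: potency means the concentration at half of the fitted maximal effect; plate controls were no enzyme wells and a reference inhibitor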
HPGD block: inhibitors of human 15-hydroxyprostaglandin dehydrogenase (HPGD); P15428; purified HPGD, NADH fluorescence kinetic, PGE2 substrate; Potency, µM, without a hit: at the highest dose activity change, negative = inhibition, usual class: inhibitors; 150,000 compounds, 4.3% hits; active means well fitted inhibition curve with a large enough effect, not every such curve was filed as active; inconclusive means small, poorly fitted or top-dose-only effect, or another doubt; inactive means no such curve, though single readings can be large or run the other way; further: potency means the concentration at half of the fitted maximal effect
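NADH formation kinetics: reaction with 30 uM PGE2 and 1 mM NAD+ (final), 20 nM enzyme, Tris-HCl pH 8 with Tween 20, after 15 min compound preincubation at room temperature. Fluorescence change, last versus first of five reads.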
IMPase Li inh: IMPase inhibition in cells with lithium potentiation; CHO-M1 cells, IP1 TR-FRET (IP-One), carbachol + lithium; Potency, µM (top dose mostly 59.4 µM), inactives show top-dose activity, negative = IMPase inhibition, hits mostly inhibitors; 210,000 compounds, 0.35% hits; AID 1457;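 further: IP1 builds up when IMPase is blocked and the TR-FRET signal falls; potency means the concentration at half of the fitted maximal effect; plate controls were basal vehicle for no effect and high inhibitor control for full effect; nearly all actives have a fitted effect of over 50% in size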
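Lithium-sensitised IP1 accumulation assay; M1-expressing CHO cells treated 30 min at 37C with compound. Competitive antibody detection by time-resolved FRET followed a 10 min room-temperature lysis step.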
12-hLO inh: blocks human 12-lipoxygenase activity; 150,000 compounds, 0.12% hits; purified 12-hLO, xylenol orange hydroperoxide absorbance; P18054; AID 1452; Potency, µM (titrated, usually from 57.1 µM), for the others: at the top dose activity change, negative = inhibition, hits mostly inhibitors; further: potency means the concentration at half of the fitted maximal effect; nearly all actives have a fitted effect of over 55% in size
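Hydroperoxide output read as Fe(III)-xylenol orange absorbance, 573-to-405 nm ratio, after 30 min reaction with 40 uM arachidonic acid. Enzyme: 150 nM purified human 12hLO, 15 min compound preincubation; 25 mM Hepes pH 7.0, room temperature.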
IMPase inh: IMPase inhibition in cells; 120,000 tested, under 10 active; inhibition (IP1 accumulation), % at 46.1 µM; CHO-M1 cells, IP1 accumulation, HTRF TR-FRET ratio; active means well fitted curve in the direction sought with a large enough effect in the signal ratio, not every such curve was filed as active; inconclusive means small, poorly fitted or top-dose-only effect, or a change in a side signal; inactive means no such curve, though single readings can be large or run the other way; the % refers to the signal ratio;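 further: cells stimulated with carbachol in lithium chloride buffer; plate controls were DMSO basal wells for no effect and reference inhibitor wells for full effect; higher means more IMPase inhibition seen as more IP1 and lower FRET ratio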
Target sequence (P97697 whole entry, looked up): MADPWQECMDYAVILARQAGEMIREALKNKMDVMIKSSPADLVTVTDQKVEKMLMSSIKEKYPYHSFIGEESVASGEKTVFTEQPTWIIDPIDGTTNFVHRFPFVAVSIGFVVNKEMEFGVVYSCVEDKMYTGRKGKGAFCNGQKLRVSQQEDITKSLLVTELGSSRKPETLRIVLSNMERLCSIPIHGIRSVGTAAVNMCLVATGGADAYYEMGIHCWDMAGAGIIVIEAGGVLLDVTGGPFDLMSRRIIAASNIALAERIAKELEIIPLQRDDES
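Seeded CHO-M1 cells were dosed with compound at up to 46 uM, stimulated with carbachol for 30 min, then lysed in IP-One detection reagents. Higher IP1 lowers the TR-FRET signal.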
* marks the source's active call; other numbers are inactive results; ? = inconclusive; nt = no result given; [ ] = dose if it differs, or a comment. Shown are actives, neighbours in structure and some others; about 8.9% of the full set was active somewhere. Unless noted, the call rests on the fitted dose curve; in most records, active means well fitted curve in the direction sought with a large enough effect; inconclusive means small, poorly fitted or top-dose-only effect, or another doubt; inactive means no such curve, though single readings can be large; an effect the other way counts as inactive or inconclusive. Unless noted, on the % scale 0 is the no-effect control and ±100 the full control effect.

SMILES | NPSR antag | ALDH1A1 block | HPGD block | IMPase Li inh | 12-hLO inh | IMPase inh
CCOc1ccccc1N1C(=O)CC(Sc2n[nH]c(-c3ccccc3)n2)C1=O (centres undefined) | 17% | 11µM* | nt | 10% | nt | nt
CC1(C)CC(=O)C2=C(C1)N(N1CCOCC1)C(N)=C(C#N)C2c1cccs1 (centres undefined) | -3% | 9% | -11% | 3% | -6% | nt
COc1c(Br)cc(Br)cc1/C=C1/C(=O)N=C(N)N1C | 8% | 11% | nt | -7% | nt | nt
CCN1C(=O)c2cccc3c(S(=O)(=O)Nc4ccccc4)ccc1c23 | -29%[46.1 µM] | 1µM* | -15% | 10%[38.3 µM] | -14% | -6
Cc1ccc(S(=O)(=O)NN)c(C)c1N1CCCC1=O | 6% | nt | nt | nt | nt | nt
Cc1ccc(-n2nnnc2SCC(=O)NC2CCCc3ccccc32)cc1 (centres undefined) | -15% | 7.9µM* | -22% | 10% | -2% | -9
CCOC(=O)CSc1nc(N2CCOCC2)c2c(c1C#N)CC(C)(C)N(C)C2 | 10%[46.1 µM] | 18µM* | nt | nt | -3% | 9
Fc1ccc(C2CC(c3ccco3)=NN2c2ccccc2)cc1 (centres undefined) | -26%[46.1 µM] | 8% | ? | -1%[38.3 µM] | ? | -16
CCN(CC)C(=O)CSc1nc2ncccc2[nH]1 | 9%[46.1 µM] | ? | -3% | -18%[38.3 µM] | -2% | ?
N#CC1=C(N)Oc2c(ccc3ccccc23)C1c1cccs1 (centres undefined) | ? | ? | -13% | 29%[38.3 µM] | -25% | 12
O=C(Cn1cnc2ccccc2c1=O)Nc1cccc(-c2nnc3n2CCCCC3)c1 | 5%[46.1 µM] | -5% | -12% | 51%[38.3 µM] | 2% | 1
CC(C)(C)Cc1nnc(NS(=O)(=O)Cc2ccccc2)s1 | -7%[46.1 µM] | 25µM* | -19% | -16%[38.3 µM] | 3% | -3
O=C(N/N=C/c1cn(-c2ccccc2)nc1-c1ccc(F)cc1)c1ccc2c(c1)OCO2 | -20%[46.1 µM] | ? | -9% | -2%[38.3 µM] | 3% | -4
CCCSC1=N/C(=C\c2ccsc2)C(=O)S1 | -28%[46.1 µM] | 0% | -5% | 15%[38.3 µM] | -13% | 6
S=C(c1ccc(-c2ccccc2Cl)o1)N1CCOCC1 | -14%[46.1 µM] | 7.9µM* | 8.9µM* | 26%[38.3 µM] | -18% | ?
O=C(Nc1ccc(CN2CCCCC2)cc1)c1ccc2c(c1)OCO2 | 7%[46.1 µM] | -1% | 28µM* | 37%[38.3 µM] | -3% | 9
CCOc1ccc(-c2csc(/C(C#N)=C\c3ccc(O)c([N+](=O)[O-])c3)n2)cc1 | -34% | -16% | 3.2µM* | 6% | -1% | nt
Cc1ccc(C(=O)/C=C/c2c[nH]c3ccccc23)cc1 | -27%[46.1 µM] | 25µM* | ? | 14%[38.3 µM] | ? | 8
COc1ccc2c(c1)CCCC21NC(=O)N(CC(=O)NC(=O)NCc2ccccc2)C1=O (centres undefined) | 10% | -8% | nt | 12% | nt | nt
CSc1ccccc1NC(=O)CN(c1ccccc1Br)S(C)(=O)=O | -4% | 8% | -12% | -2% | -3% | nt
COc1ccc(O[C@H]2C=C[C@@H](c3ccccc3)O[C@@H]2COC(=O)CC/C(C)=N/O[C@H](C)c2cn([C@@H]3COC[C@H]3O)nn2)cc1 | -23% | ? | -5% | 21% | 1% | nt
O=C(/C=C/c1ccc(O)c(O)c1)NC(=O)c1ccccc1O | nt | -8% | ? | 35% | nt | nt
Cc1ccc(NC(=O)Nc2cc(Cl)ccc2C2COC(=O)C2=N)cc1 (centres undefined) | -2% | 7.5µM* | nt | -5% | nt | nt
Cn1c(-c2cc(Br)ccc2O)n[nH]c1=S | -3%[46.1 µM] | 3% | 14µM* | 23%[38.3 µM] | -6% | 2
Cc1ccc(C(=O)c2ccc([N+](=O)[O-])cc2)cc1C | -17%[46.1 µM] | ? | -18% | 27%[38.3 µM] | -8% | 13
SMILES | NPSR antag | ALDH1A1 block | HPGD block | IMPase Li inh | 12-hLO inh | IMPase inh
CCCNc1ncnc2onc(C)c12 | 17% | 1% | nt | -1% | nt | nt
CC(=O)N[C@H](c1ccccc1)[C@@]1(C)C[C@@H]1[C@@H](C)C(=O)Nc1ccc2ccccc2c1 | nt | ? | -6% | 3% | -1% | nt
O=S(=O)(Nc1nc2ccccc2nc1N1CCc2ccccc2C1)c1ccc(Cl)cc1 | -56% | ? | -19% | 1% | -1% | nt
CC1(C)CC(=O)C2=C(C1)OC(N)=C(C#N)C2C1C=CCCC1 (centres undefined) | -9%[46.1 µM] | 4µM* | -25% | 32%[38.3 µM] | -12% | -1
COc1ccc(NC(=O)c2oc3ccccc3c2NC(=O)C2CC2)cc1 | -29%[46.1 µM] | ? | ? | -3%[38.3 µM] | 0% | -1
O=C(CN1CCCN(S(=O)(=O)c2ccc(Br)cc2)CC1)Nc1ccc2c(c1)OCO2 | -17%[46.1 µM] | 11µM* | -8% | 17% | -13% | 10
CCCn1c(CN2CCN(C(=O)OCC)CC2)nc2c1c(=O)n(C)c(=O)n2C | -11% | 7% | nt | 3% | nt | nt
CC(=O)Nc1ccc(N(C(=O)CNC(=O)c2ccco2)C(C(=O)NCc2ccco2)c2ccccc2F)cc1 (centres undefined) | -8% | 7.9µM* | nt | -1% | nt | nt
CC(C)(O)C#Cc1ccc(C(=O)N2CCN(c3ccc([N+](=O)[O-])cc3)CC2)cc1 | 9% | 20µM* | nt | 16% | nt | nt
NNC(=O)c1ccc(COc2cccc3cccnc23)cc1 | 5% | 14µM* | nt | -3% | nt | nt
CC(C)CN1C(=O)c2ccc(NC(=O)c3ccccc3F)cc2C1=O | -22%[46.1 µM] | ? | ? | 8%[38.3 µM] | 4% | -6
CC(C)(C)c1csc(NC(=O)c2ccc3nccnc3c2)n1 | 0%[46.1 µM] | ? | 10µM* | 12%[38.3 µM] | -13% | 3
CC(/C=C/c1ccccc1)=N/NC(=O)c1cnccn1 | 3%[46.1 µM] | -15% | -18% | 12% | -3% | 5
CCCC(=O)Nc1ccc2c(c1)nc(CN1CCN(C(C)=O)CC1)n2C | -5%[46.1 µM] | 1% | -13% | -5%[38.3 µM] | -2% | 7
O=C1c2cccc3cccc(c23)C(=O)N1CCCN(C(=O)c1cccs1)c1cccc(F)c1 | -7% | ? | ? | -2% | 4% | nt
COc1cc(CN2CCN(Cc3ccc([N+](=O)[O-])cc3)CC2)c([N+](=O)[O-])cc1OC | 4% | 35µM* | nt | 23% | nt | nt
Cc1cc(=O)oc2c(CN3CC(C)OC(C)C3)c(O)c(Cl)cc12 (centres undefined) | 0% | ? | nt | -19% | nt | nt
CO/N=C\C[C@@H]1C=C[C@H](OC(C)=O)[C@H](COC(C)=O)O1 | nt | -5%[13.5 µM] | nt | nt | nt | nt
C[C@@H](C(=O)Nc1ccc2ccccc2c1)[C@H]1C[C@]1(C)[C@H](NC(=O)c1cccnc1)c1ccccc1 | -20% | 11µM* | -5% | 16% | -6% | nt
O=C(CCc1ccc(O)cc1)c1c(O)cc(O)cc1O | -18%[46.1 µM] | -13% | 35µM* | 17% | -9% | 0
COC(=O)CSC1=C(C#N)C(c2ccccc2)CC(=O)N1 (centres undefined) | -11%[46.1 µM] | 16µM* | -19% | 7%[38.3 µM] | -7% | 3
O=C(CSC(=S)N1CCCC1)c1cc(Br)cc(Br)c1O | -25% | 16µM* | nt | -4% | nt | nt
CCCN1C(=O)S/C(=C/c2ccc(N3CCOCC3)o2)C1=O | -26% | nt | nt | nt | nt | nt

Screening results: PubChem, National Center for Advancing Translational Sciences (NCATS)
